# Among all 48,000 compounds or so, about 13,000 (27%) showed an effect of 50% or more. The list shows a part of the results.
# Test system: Wolbachia pipientis
# Experiment: Anti-Wolbachia Cell-Based Screen
# Assay type: functional
# Set-up: scale not given: in the data most compounds retested in dose-response had high values
# Details: 5 µM
row,SMILES,Percent Effect [%]
1,c1ccc(-c2noc([C@@H]3Cc4nc[nH]c4CN3)n2)cc1,-8.482
2,CCCNC(=O)C(C)n1cc(Br)cn1 (configuration not stated),-2.063
3,NS(=O)(=O)N1CCc2ccc(NC(=O)CC(F)(F)F)cc21,-10.92
4,CC(C(=O)N1CCc2sccc2C1)N1CCC(S(N)(=O)=O)CC1 (configuration not stated),4.951
5,CC1CCN(c2nccn3c(=O)[nH]nc23)CC1,109.7
6,COCCC1(C(=O)O)CCCN(c2cc(C)c3ccccc3n2)C1 (configuration not stated),-9.375
7,O=C1N(c2ccc(Br)cc2)Cc2nc(=O)[nH]n21,13.29
8,COCCNC(=O)CN1CCN(c2nc3cc(C)ccc3o2)CC1,-13.48
9,Cc1cc(-c2ccccc2C(=O)O)nc(C2CCCN2S(C)(=O)=O)n1 (configuration not stated),105.2
10,CC(C)C(=O)NC1COC2(CCN(Cc3cccnc3)CC2)C1.O=C(O)C(F)(F)F.O=C(O)C(F)(F)F (configuration not stated),-8.179
11,CC(C)c1nn(C)c(Cl)c1CNCC(=O)N1CCN(C)CC1.Cl,99.42
12,COc1cccc(CCC2CCCN(C(=O)c3ccccn3)C2)c1 (configuration not stated),-14.56
13,Cc1noc(C2CCCCN2C(=O)NCc2ccco2)n1 (configuration not stated),91.67
14,Cc1ccc(N2CCCN(C(=O)c3cc(CC(C)C)n[nH]3)CC2)nn1,3.453
15,CN1CCCC1CCNC(=O)Nc1ccccc1 (configuration not stated),124.8
16,CN(Cc1cnc(N)nc1)C(=O)C1CC(=O)N(Cc2ccncc2)C1 (configuration not stated),-0.2602
17,CCN1CCN(C(=O)c2ccnc(N(C)C)c2)CC1,-10.63
18,O=C(c1ccccn1)N1CCC(Cc2cnc3[nH]ccc3c2)CC1,136.1
19,CCS(=O)(=O)CC(=O)NC1(c2ccc(Cl)c(Cl)c2)CC1,-4.937
20,Cc1ccccc1-n1cnnc1SCC1CCCCO1 (configuration not stated),0.1895
21,COC1CCN(C(=O)Nc2ccccc2)CC(=O)N(C)c2ccccc21 (configuration not stated),112.2
22,CN(C)c1ncc(CNC(=O)Nc2ccc(C(F)(F)F)cc2)n1C,20.28
23,CC1(C(=O)NCCCOc2ccccc2F)CC(=O)N2C=CC=CC2=N1 (configuration not stated),94.6
24,CC(C)CSCCN1CCCN(S(C)(=O)=O)CC1,87.23
25,COCCOCC(=O)N(C)Cc1ccc(OCc2cccs2)cc1,0.8009
26,Cc1nc(C)n(CC2CCCN(c3ncnc4ccsc34)C2)n1 (configuration not stated),-4.048

row,SMILES,Percent Effect [%]
1,CC1CCc2nc(O)c(C(=O)NCc3cccc(F)c3)cc2C1 (configuration not stated),-1.382
2,Cc1cc(NC(=O)C(C)Nc2ccn(Cc3ccccn3)n2)on1 (configuration not stated),-74.41
3,Cc1ccsc1-c1nccn1CCN1CCCOC1=O,94.33
4,COC(=O)COc1nc(CC(C)C)c2c(c1C#N)CCCC2,13.1
5,COC(=O)N1CCCN(C(=O)NC2CCc3ccccc3C2)CC1 (configuration not stated),-2.418
6,CC1CCCCN1c1nc2c(c(=O)[nH]1)CCN(Cc1ccccc1O)C2 (configuration not stated),110.1
7,CCNC(=O)C1CCN(c2cc(-c3ccccc3F)nc3ccnn23)C1 (configuration not stated),-1.287
8,CCNC(=O)N(C)C1CCN(Cc2ncc(C)c(OC)c2C)CC1,110.9
9,CCOC(C)c1nc(CN2CCC(NC(C)C)CC2)cs1 (configuration not stated),9.562
10,O=C(O)C(F)(F)F.c1coc(COCc2ncn3c2CN(Cc2cccs2)CCC3)c1,7.487
11,Cc1ccsc1CN1CCn2c(COc3cccnc3)cnc2C1C.O=C(O)C(F)(F)F.O=C(O)C(F)(F)F (configuration not stated),105.4
12,COC(=O)CCCn1ccnc1C(C)c1ccccc1 (configuration not stated),30.01
13,CCC(C)(C)NC(=O)COC(=O)c1cc(C)ccc1NC(=O)N(C)C,-1.36
14,COCCN1C(=O)CCC12CCCN(Cc1ccccc1F)C2.O=C(O)C(F)(F)F.O=C(O)C(F)(F)F (configuration not stated),-19.88
15,COCCn1cc(C(=O)NC2CCS(=O)(=O)C2)c2ccccc2c1=O (configuration not stated),102
16,CC(C)CN1CCN(S(=O)(=O)c2cn(C)cn2)Cc2cccnc21.O=C(O)C(F)(F)F.O=C(O)C(F)(F)F,-3.796
17,COC(=O)c1cc(C(=O)N2CCc3ccc(F)cc3C2C)ccn1 (configuration not stated),-4.117
18,CCc1nnc(CNC(=O)CCN2CCN(c3cccc(C)c3)CC2)s1,7.202
19,CCCN(CC(=O)NC)C(=O)c1ccc(-c2ccsc2)nc1C,-3.974
20,CCCC(=O)N1CCC(Nc2nc(O)cc(-c3ccsc3)n2)CC1,101
21,CCc1ncncc1C(=O)N1CCN(Cc2ccco2)CC1,2.127
22,COc1ccc(CNC(=O)NCCc2nc(C)c(C)s2)cn1,-8.722
23,CCn1ncnc1C(NC(=O)CC1CCN(C(C)C)CC1)C1CC1 (configuration not stated),-0.6358
24,Cc1ccc(NCc2ccc(C#N)cc2)cc1-n1cnnn1,10.93
25,O=C(NC1CCS(=O)(=O)C1)c1ccccc1SCc1cscn1 (configuration not stated),-4.386
26,CNC(=O)C1(CCCc2ccncc2)CCCCN1.Cl (configuration not stated),104.3

# — ChEMBL document CHEMBL3988442, “University of Dundee, Small-Polar-MMV Screening Library” (2021)
